Measured values published in PubChem BioAssay (EPA / NIEHS).
Where “and” joins values, the source holds several entries; their conditions need not be identical. Equal entries are not always repeated. Some structures have more than one record in an assay (separate samples or runs), and their calls can disagree. Calls of active or inactive are those of the source. Rule for the calls: active = hit-call score of the fitted dose curve at least 0.9, where 1 is the maximum; inactive = score below 0.9.

These compounds were tested against X-box-binding protein 1 (Homo sapiens) (UniProt P17861) (assay: ATG_Xbp1_CIS: Attagene CIS-FACTORIAL HepG2 Assay for human X-box Binding Protein 1 (XBP1) (AID 2282972)). Conditions: HepG2 XBP1 cis-element reporter, Attagene multiplex; actives raise or lower the signal.
X-box-binding protein 1 (Homo sapiens), sequence (P17861 whole entry, looked up): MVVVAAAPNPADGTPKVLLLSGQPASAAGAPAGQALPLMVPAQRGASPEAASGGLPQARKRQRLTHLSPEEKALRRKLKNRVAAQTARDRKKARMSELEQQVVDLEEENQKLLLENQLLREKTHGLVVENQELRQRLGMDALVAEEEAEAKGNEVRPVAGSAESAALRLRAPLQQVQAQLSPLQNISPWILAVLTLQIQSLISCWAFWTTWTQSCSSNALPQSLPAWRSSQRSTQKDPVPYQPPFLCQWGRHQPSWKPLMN
Description: ATG_CIS is a cell-based, multiplexed-readout assay that uses HepG2, a human liver cell line, with measurements taken at 24 hours after chemical dosing in a 24-well plate.ATG_Xbp1_CIS is one of 52 assay component(s) measured or calculated from the ATG_CIS assay. It is designed to make measurements of mRNA induction, a form of inducible reporter, as detected with fluorescence intensity signals by Reverse transcription polymerase chain reaction (RT-PCR) and Capillary electrophoresis technology.Data from the assay component ATG_Xbp1_CIS was analyzed into 1 assay endpoint. This assay endpoint, ATG_Xbp1_CIS, was analyzed with bidirectional fitting relative to DMSO as the negative control and baseline of activity. Using a type of inducible reporter, measures of mRNA for gain or loss-of-signal activity can be used to understand the reporter gene at the transcription factor-level as they relate to the gene XBP1. Furthermore, this assay endpoint can be referred to as a primary readout, because this assay has produced multiple assay endpoints where this one serves a reporter gene function. To generalize the intended target to other relatable targets, this assay endpoint is annotated to the dna binding intended target family, where the subfamily is basic leucine zipper.
Human liver HepG2 cells are transiently transfected with multiple reporter transcription units (MRTUs) in 6-well plates using FuGene 6 reagent (Roche; 3 ml FuGene/1 mg DNA). The MRTU constructs are regulated by a cis-regulating element (promoter). […] A major difference between the CIS and TRANS system is that in CIS activities of endogenous TFs are measured, whereas the TRANS assay evaluates changes in activities of exogenous, chimeric NR-Gal4 proteins. […] At the end of 24 hour incubation, total RNA was isolated using TriZol reagent (Invitrogen). The isolated RNA is then reverse-transcribed using oligo(dT) primer and Mo-MLV reverse transcriptase (Invitrogen) with DNAse I (Ambion) treatment for 30 min. The one-tenth of the produced cDNA was amplified by PCR using Taq DNA polymerase (Invitrogen) and two reporter sequence-specific primers. The PCR products were fluorescently labeled by primer extension with 6-arboxyfluorescein (6-FAM) 5'-labeled reporter sequence-specific primer (2 min at 95 C, 20 s at 68 C and 10 min at 72 C) and these products were digested with 5U of HpaI (New England Biolabs) for 2h at 37 C. The fragments were purified using Qiaquick PCR columns (Qiagen), analyzed on an ABI 3130xL genetic analyzer (Applied Biosystems) with peak positions identified by using a set of X-rhodamine (ROX)-labeled MapMarker1000 molecular weight standards (BioVentures). The raw capillary electrophoresis data was processed using Attagraph software (Attagene).
With COC(=O)c1cccc(C(=O)OC)c1 the outcome was “inactive”. [Na+] was tested, and the outcome was “inactive”. C=C(C)C(=O)OCCN(C)C was tested, and the outcome was “inactive”. With CCCCCCC(O)CCOC(C)=O (stereo not given) the outcome was “inactive”. With CCc1cccc(O)c1 the outcome was “inactive”. For CCC(C)C1CCCCC1=O (stereo not given), the outcome was “inactive”. For N#CCCCC(C#N)CCC#N (stereo not given), the outcome was “inactive”. O=c1cc(-c2ccc(O)cc2)oc2cc(O)cc(O)c12 was tested, and the AC50 was 16.2 µM (active). In the case of Nc1ccc(O)c(N)c1, the outcome is reported as “inactive”. In the case of CCCCN(CCO)CCO, the outcome is reported as “inactive”. [Cl][Dy]([Cl])[Cl] was tested, and the outcome was “inactive”. CC(C)Cc1ccc(C(C)C(=O)O)cc1 (stereo not given) was tested, and the outcome was “inactive”. With [O-]/[N+](=N\O)c1ccccc1 the outcome was “inactive”. In the case of O=C(OCc1ccccc1)c1ccccc1O, the outcome is reported as “inactive”. For CC(C)(C)C1CCC(O)CC1 (stereo not given), the outcome was “inactive”. In the case of CCCO, the outcome is reported as “inactive”. For CC(C)=CC(=O)O, the outcome was “inactive”. With CC12CCC(C1)C(C)(C)C2O (stereo not given) the outcome was “inactive”. For CCCCCCOc1ccc(O)cc1, the outcome was “inactive”. In the case of S=c1[nH][nH]c(=S)s1, the outcome is reported as “inactive”. In the case of Cc1ccncc1, the outcome is reported as “inactive”. In the case of CCCCN(CCCC)CCCCCCN(CCCC)CCCC, the outcome is reported as “inactive”. For C=CC(C)CCCC(C)(C)O (stereo not given), the outcome was “inactive”. In the case of C=CCOC(=O)/C=C\C(=O)OCC=C, the AC50 is reported as 26.5 µM (active). C=C(C)C(=O)OCCOCCOC(=O)C(=C)C was tested, and the outcome was “inactive”. With c1ccc2scnc2c1 the outcome was “inactive”. For CC(=O)Nc1cc(S(=O)(=O)O)cc2cc(S(=O)(=O)O)c(N=Nc3ccccc3)c(O)c12, the outcome was “inactive”. In the case of O=C(c1ccc(OCCN2CCCCC2)cc1)c1c(-c2ccc(O)cc2)sc2cc(O)ccc12, the AC50 is reported as 11.1 µM (active) and 8.64 µM (active) and 12 µM (active) and the outcome is reported as “inactive”. CC(=O)OCC=C(C)CCC=C(C)CCC=C(C)C was tested, and the AC50 was 151 µM (active). For CC(=O)OC/C=C(C)/C=C/C=C(C)/C=C/C1=C(C)CCCC1(C)C, the outcome was “inactive”. For O=C(O)c1ccccc1O, the outcome was “inactive”. O=S(=O)(O)c1cc(S(=O)(=O)O)c2c(N=Nc3ccccc3)c(O)ccc2c1 was tested, and the outcome was “inactive”. COc1ccc2[nH]cc(CCNC(C)=O)c2c1 was tested, and the outcome was “inactive”. For c1ccc2c(c1)-c1ccc3ccc4cccc5cc-2c1c3c45, the outcome was “inactive”. In the case of C[C@]12CC[C@@H]3c4ccc(O)cc4CC[C@H]3[C@@H]1CC[C@@H]2O, the outcome is reported as “inactive”. In the case of CC1=C(C=O)C(C)(C)CCC1, the outcome is reported as “inactive”. With CC(C)OB(OC(C)C)OC(C)C the outcome was “inactive”. With CCCCCCCCOC(=O)c1ccc(O)cc1 the outcome was “inactive”. With CC(C)Cc1ccccc1 the outcome was “inactive”.
